This passage reports outcome results from PubChem BioAssay (EPA / NIEHS).

Each structure is given as a SMILES string. Inconclusive results are not listed. The source made the active and inactive calls. The calls were made as follows: active = hit-call score of the fitted dose curve at least 0.9, where 1 is the maximum; inconclusive = response in the unintended direction; inactive = score below 0.9.

A short description of the assay: ATG_M_06_TRANS: Attagene TRANS-FACTORIAL HepG2 Assay for M06 Transcription Factor (Internal Marker) (AID 2282983). As to conditions: HepG2 Attagene TRANS M06 internal marker reporter. On the procedure: ATG_TRANS is a cell-based, multiplexed-readout assay that uses HepG2, a human liver cell line, with measurements taken at 24 hours after chemical dosing in a 24-well plate.ATG_M_06_TRANS is one of 30 assay component(s) measured or calculated from the ATG_TRANS assay. It is designed to make measurements of mRNA induction, a form of inducible reporter, as detected with fluorescence intensity signals by Reverse transcription polymerase chain reaction (RT-PCR) and Capillary electrophoresis technology.Data from the assay component ATG_M_06_TRANS was analyzed into 1 assay endpoint. This assay endpoint, ATG_M_06_TRANS, was analyzed in the positive analysis fitting direction relative to DMSO as the negative control and baseline of activity. Using a type of inducible reporter, measures of mRNA for gain-of-signal activity can be used to understand the background control at the transcription factor-level as they relate to the gene . Furthermore, this assay endpoint can be referred to as a secondary readout, because this assay has produced multiple assay endpoints where this one serves a background control function. To generalize the intended target to other relatable targets, this assay endpoint is annotated to the background measurement intended target family, where the subfamily is internal marker.
Human liver HepG2 cells are transiently transfected with multiple reporter transcription units (MRTUs) in 6-well plates using FuGene 6 reagent (Roche; 3 ml FuGene/1 mg DNA). The MRTU constructs are regulated by a cis-regulating element (promoter). […] A major difference between the CIS and TRANS system is that in CIS activities of endogenous TFs are measured, whereas the TRANS assay evaluates changes in activities of exogenous, chimeric NR-Gal4 proteins. […] At the end of 24 hour incubation, total RNA was isolated using TriZol reagent (Invitrogen). The isolated RNA is then reverse-transcribed using oligo(dT) primer and Mo-MLV reverse transcriptase (Invitrogen) with DNAse I (Ambion) treatment for 30 min. The one-tenth of the produced cDNA was amplified by PCR using Taq DNA polymerase (Invitrogen) and two reporter sequence-specific primers. The PCR products were fluorescently labeled by primer extension with 6-arboxyfluorescein (6-FAM) 5'-labeled reporter sequence-specific primer (2 min at 95 C, 20 s at 68 C and 10 min at 72 C) and these products were digested with 5U of HpaI (New England Biolabs) for 2h at 37 C. The fragments were purified using Qiaquick PCR columns (Qiagen), analyzed on an ABI 3130xL genetic analyzer (Applied Biosystems) with peak positions identified by using a set of X-rhodamine (ROX)-labeled MapMarker1000 molecular weight standards (BioVentures). The raw capillary electrophoresis data was processed using Attagraph software (Attagene).
On to `CCCCCCCCCCCCCCCC[N+](C)(C)CC`, for which the result was inactive.
`OC1CCCCCCCCCCC1`: the molecule was called inactive.
Next, `C(=CC=Nc1ccccc1)C=CNc1ccccc1`: “inactive”.
For the molecule `C=C(C)CCO`, the molecule was called inactive.
In the case of `Cc1ccc(C(C)(C)C)cc1`, the molecule was classed as inactive.
With `Cc1oncc1C(=O)Nc1ccc(C(F)(F)F)cc1`, the outcome was inactive.
In the case of `COC(=O)c1sccc1S(N)(=O)=O`, the result was inactive.
In the case of `CCCCCCCCCCCCCCCCCC#N`, the molecule was classed as inactive.
As to `CC(C)=CCC[C@H](C)CCO`, the outcome was inactive.
As to `Cc1cc(C)c(C)c(C)c1`, the molecule was classed as inactive.
In the case of `CCC(=O)Oc1ccc(/C(CC)=C(\CC)c2ccc(OC(=O)CC)cc2)cc1`, the outcome was inactive.
`Cc1cccc(N)n1`: the molecule was classed as inactive.
As to `C=C(C)c1cccc(C(C)(C)N=C=O)c1`, the result was inactive.
As to `O=C(C=Cc1ccccc1)OCc1ccccc1`, the result was inactive.
As for `C/C=C\C/C=C/CCCCCCCCOC(C)=O`, the molecule was classed as inactive.
For the molecule `Cc1cc(C)c(C)c(O)c1`, the outcome was inactive.
In the case of `COC(F)(F)C(F)(C(F)(F)F)C(F)(F)F`, the outcome was inactive.
As to `NC(CO)(CO)CO`, the molecule was called inactive.
As for `c1ccc(CCCc2ccncc2)cc1`, the call was inactive.
Take `CCC(C)OC(=O)c1ccc(O)cc1` (stereo not given): the call was inactive.
For `CC(=O)OCc1ccco1`, the molecule was called inactive.
For `c1ccc(CNCc2ccccc2)cc1` the value was “inactive”; for `C=CC=CC=CCCCCC`, “inactive”.
In the case of `O=Nc1ccc(O)cc1`, the call was inactive.
`CC(C)CCCC(C)CC=O` (stereo not given): the molecule was called inactive.
For `CCN(CCC#N)c1ccc(N=Nc2c(Cl)cc([N+](=O)[O-])cc2Cl)cc1` the value was “inactive”.
For `OCCNCc1ccccc1`, the call was inactive.
On to `O=S(=O)(Oc1ccc(Cl)cc1Cl)c1ccccc1`, for which the molecule was called inactive.
Take `CC(=O)NS(=O)(=O)c1ccc(N)cc1`: the molecule was called inactive.
As to `O=C(c1ccc(O)cc1)c1ccc(O)cc1O`, the molecule was classed as inactive.
For `O=S(=O)(O)c1cc(S(=O)(=O)O)c2ccc3c(S(=O)(=O)O)cc(S(=O)(=O)O)c4ccc1c2c43`, the molecule was classed as inactive.
Regarding `CCCCCCCOC(=O)CCC`, the molecule was called inactive.
On to `CCCCCCOc1cc(C)c(O)c(C)c1C`, for which the molecule was classed as inactive.
On to `c1ccc2c(c1)ccc1ncccc12`, for which the call was inactive.
For `O=C1OC(=O)c2cc(Oc3ccc4c(c3)C(=O)OC4=O)ccc21` the value was “inactive”.
Take `COc1ccc(C(Cl)=C(c2ccc(OC)cc2)c2ccc(OC)cc2)cc1`: the call was inactive.
`OC1OCCOC1O` (stereo not given): the call was inactive.
Take `SCCc1cnccn1`: the molecule was called inactive.
`NNC(=O)c1cccc(C(=O)NN)c1`: the molecule was classed as inactive.
On to `CN(C)c1ccc(N=Nc2ccccc2C(=O)O)cc1`, for which the outcome was inactive.
